# Data: the supplement of paper PMC3334620
# Whole data set: some 33,000 sequences, median “E-score (-0.5 to 0.5)” near -0.0059, cut for the highest 2% near 0.26. Many of the other results were omitted from the sample, so the highest values are more common in it than they were.
# Target: T1, Cin5 (UniProt P40917)
# T1 sequence: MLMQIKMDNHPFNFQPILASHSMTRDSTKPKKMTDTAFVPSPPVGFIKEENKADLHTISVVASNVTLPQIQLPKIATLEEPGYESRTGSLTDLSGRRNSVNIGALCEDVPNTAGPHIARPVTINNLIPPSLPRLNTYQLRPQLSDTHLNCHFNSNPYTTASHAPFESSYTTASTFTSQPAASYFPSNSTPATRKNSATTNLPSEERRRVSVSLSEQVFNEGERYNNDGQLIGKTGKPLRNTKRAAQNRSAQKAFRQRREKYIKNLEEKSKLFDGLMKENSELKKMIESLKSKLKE
# Assay: PBM E-score (8-mer binding enrichment) (E-score (-0.5 to 0.5)); higher = stronger / more preferred TF binding
# Conditions: protein concentration: 100 nM; construct: GST-full length
# Summary of the method: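 PURExpress in vitro transcription/translation supplied GST-tagged yeast transcription factors, either full-length or DNA-binding domain. Applied at about 100-200 nM to universal all-10-mer Agilent arrays double-stranded by primer extension, the bound protein was detected with fluorescent anti-GST. E-scores, modified Wilcoxon-Mann-Whitney statistics, were given by the Universal PBM Analysis Suite to ungapped eight-base words pooled with their reverse complements after masliner normalisation.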
row,Sequence,PBM E-score
1,CGTAAAGC,-0.147
2,GATATTGA,0.0812
3,ATTTAGTA,0.303
4,CATAATAA,0.0985
5,ATTAGTAC,0.173
6,CCCAGGCC,-0.308
7,GAGCCGGA,-0.178
8,AGTAATCC,0.243
9,TAACTAGA,0.306
10,AAGGTTAA,0.0178
11,GCACTCCA,-0.111
12,CAAATGTA,0.268
13,ATCCAGAG,0.161
14,CCTTAACG,-0.0146
15,GTGATAAC,0.125
16,CGAAAGAC,1e-05
17,CTAAGCAC,0.183
18,AATTACGC,0.073
19,ACCGGTAC,-0.217
20,ATCTGGCC,-0.108
21,CTTACCAA,0.286
22,CTACGAAA,-0.0568
23,CAGATGAG,0.0638

row,Sequence,PBM E-score
1,GCGATAGA,0.0484
2,GTGCCGTA,0.0613
3,CATATTAC,0.287
4,AAATAATT,0.301
5,ACGCCCGA,-0.032
6,GTAAAGTA,0.305
7,AGTAAGGG,0.0482
8,GTGACACA,0.096
9,GATCGTTA,0.0193
10,CAATATTG,0.205
11,CAATGGTG,-0.161
12,ATAAGAAC,0.31
13,AATTGGGC,0.0334
14,CAAGTTAC,0.104
15,GGATGGCA,0.27
16,ATATTATG,0.379
17,AGTTCCGA,0.123
18,ATACATAT,0.318
19,GTCACAAA,-0.0564
20,AAGAGTCA,-0.12
21,ACGGCAAA,0.0612
22,AGATTACG,0.419
23,TCTTACCA,-0.0191

row,Sequence,PBM E-score
1,AAATTAGA,0.206
2,CTTTTGAC,-0.0394
3,GAATCCGA,0.0296
4,ATATTAAG,0.122
5,ACACGCCT,-0.127
6,AAATGGAA,0.0906
7,GAATGAGA,0.115
8,CAATATAC,0.181
9,ATCGACTG,0.101
10,ATTACTAG,0.105
11,GAAAAACA,-0.0228
12,ATTCATTA,0.122
13,AATACTGG,0.129
14,CAGTCAGC,-0.0612
15,CATATATC,0.102
16,CTTACTAA,0.313
17,GTGATGAA,0.0186
18,GTCTAACA,-0.192
19,ATATAGTC,0.258
20,TTAACTAA,0.343
21,AGAGCTTG,-0.0623
22,ATTATGCG,0.338
23,ATCACAGA,-0.0171

row,Sequence,PBM E-score
1,GTGTTGAA,0.0739
2,CCGTAATA,0.203
3,AGTAATCA,0.312
4,TAATCATA,0.326
5,ATCAGTGG,0.0229
6,CTATTAAG,-0.041
7,GATTAATA,0.348
8,AAGTAATG,0.184
9,CTATATGC,0.212
10,GAATAATC,0.221
11,CAGCCGCC,-0.0669
12,ATAATCAG,0.285
13,CGGAGCTC,-0.269
14,ACGCAAAT,-0.0291
15,CATTATAC,0.287
16,TAGTAATA,0.27
17,AATTAATT,0.0929
18,ACATAGAG,-0.0918
19,CTCGCGAC,0.107
20,CTATGATC,-0.0495
21,CCTCGCAC,-0.0617
22,GAAATATC,0.111
23,ATAAATTG,0.272

row,Sequence,PBM E-score
1,ATAACTAA,0.141
2,CTTATGCA,0.106
3,CCGTCATC,-0.075
4,AGACACCA,-0.0438
5,TAAGATTA,0.274
6,GGGTTGAA,-0.0789
7,GGCAAAAA,0.202
8,CCTATTAC,0.0787
9,ATAGCCAC,-0.0146
10,TCATAAGA,0.0448
11,AGTAATGA,0.13
12,AATTATGG,0.156
13,ATGCCCCA,-0.0481
14,GCGCATTA,0.147
15,CACGGGTA,-0.0916
16,AGTACATG,0.118
17,GTAAGCGA,0.383
18,CACGTAAC,0.0354
19,CAACATAC,0.125
